Source: PubChem BioAssay
PAD4 FP inh: inhibitors of human PAD4; Q9UM07; recombinant PAD4, RCA probe fluorescence polarization; inhibition, % at 6.36 µM; 330,000 compounds, 0.41% hits;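 active means percent inhibition above a cutoff equal to the mean of all tested compounds plus 3 SD, cut at about 15% in these data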;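 further: 0% = PAD4 with RCA probe and DMSO and 100% = probe without PAD4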
LYPLA2 inh: LYPLA2 (human) inhibition in PME1 counter-screen | recombinant LYPLA2, FP-Rh probe fluorescence polarization | inhibition, % at 5.9 µM | 320,000 compounds, 0.38% hits | AID 2177;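 active means inhibition above the screen-wide mean plus 3 SD, limit set per campaign, cut at about 26% in these data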;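 further: 0% = LYPLA2 with DMSO and 100% = wells lacking LYPLA2 enzyme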
Target sequence (O95372 whole entry, looked up): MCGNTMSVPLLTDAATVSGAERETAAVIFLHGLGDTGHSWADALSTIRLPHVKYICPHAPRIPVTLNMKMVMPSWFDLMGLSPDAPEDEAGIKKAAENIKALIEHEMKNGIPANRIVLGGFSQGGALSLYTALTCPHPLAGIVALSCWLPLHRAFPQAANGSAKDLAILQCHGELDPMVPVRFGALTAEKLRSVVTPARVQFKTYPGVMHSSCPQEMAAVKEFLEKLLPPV
GSTO1 inh: counter-screen for RBBP9 inhibitors: inhibitors of human GSTO1 | recombinant GSTO1, activity-based probe fluorescence polarization | inhibition, % at 5.96 µM | 300,000 compounds, 1.1% hits | AID 1974;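 active means inhibition above the campaign mean inhibition plus 3 SD, cut at about 35% in these data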;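 further: 0% = GSTO1-1 with DMSO and 100% = wells lacking GSTO1-1 enzyme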
LYPLA1 inh: counter-screen for PME1 inhibitors: inhibitors of human LYPLA1. 320,000 compounds, 0.16% hits. recombinant LYPLA1, FP-Rh probe fluorescence polarization. inhibition, % at 5.9 µM. O75608;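 active means inhibition above the mean of all tested compounds plus 3 SD, set per campaign, cut at about 14% in these data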;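 further: inhibitors block serine hydrolase probe labeling of LYPLA1 so polarization falls; 0% = enzyme with DMSO and 100% = wells lacking LYPLA1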
ZTA DNA inh: ZTA (EBV) inhibition in EBNA-1 counter-screen | P03206 | inhibition, % at 11 µM | ZTA-DNA binding, fluorescence polarization | 320,000 compounds, 0.15% hits; in the data active means inhibition above about 33%
EBNA-1 inh: blocks EBNA-1 binding to DNA; EBNA-1 DNA binding, fluorescence polarization; inhibition, % at 14.8 µM; 300,000 compounds, 0.34% hits; AID 1950; in the data active means inhibition above about 28%
GSTO1 inh conf: confirmation of human GSTO1 inhibitors; recombinant GSTO1, probe fluorescence polarization; AID 2176; 2,400 compounds, 54% hits; shares compounds with GSTO1 inh; inhibition, % at 5.96 µM;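 active means inhibition above the primary screen's cutoff, its mean inhibition plus 3 SD, cut at about 35% in these data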;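 further: loss of polarization as inhibitors block binding of rhodamine sulfonate ester activity probe; 0% = GSTO1 with DMSO and 100% = wells lacking GSTO1 enzyme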
GSTO1 recomb ABPP: GSTO1 (human) inhibition by gel ABPP; shares compounds with GSTO1 inh; 130 compounds, 30% hits; inhibition, % at 1 µM; AID 463110; recombinant GSTO1, gel ABPP SE-Rh probe fluorescence;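 active means inhibition of the enzyme GSTO1 above about 75%, limit read from the data; inactive means inhibition below that limit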
* marks the source's active call; other numbers are inactive results; . = no result given. The list is not random: actives were taken first. Their share in the collection is about 1.7%.

SMILES	PAD4 FP inh	LYPLA2 inh	GSTO1 inh	LYPLA1 inh	ZTA DNA inh	EBNA-1 inh	GSTO1 inh conf	others
COc1ccccc1C(=O)Nc1nc(-c2cccs2)c(NC(C)=O)s1	1	6	39*	-3	-8	5	8
CC(C)(C)[C@H]1COC(=O)CCC/C=C/C[C@H](CC(=O)N(CCO)Cc2ccccc2)C(=O)N1	10	.	.	.	.	.	.
CCCNC(=O)C1(CC2CC(c3ccccc3)=NO2)CCN(C(=O)c2cc(OCC)c(OCC)c(OCC)c2)CC1 (stereo not drawn)	0	5	3	-2	3	-4	.
COC(=O)C1Cc2ccccc2CN1C(=O)CCl (stereo not drawn)	-5	0	90*	1	-2	-10	99*
CC(NC(=O)COC(=O)c1cc(NS(=O)(=O)c2ccc(Cl)c([N+](=O)[O-])c2)ccc1O)C1CC2CCC1C2 (stereo not drawn)	1	-3	46*	-4	-5	2	40*
COc1ccc(C2C(C#N)=C(N)Oc3n[nH]c(-c4ccccn4)c32)c(OC)c1OC (stereo not drawn)	-11	2	43*	1	-14	-6	6
Clc1ccc(-c2nnc(SCc3nc(-c4ccccc4)no3)o2)cc1	0	-2	40*	-2	13	-2	46*
CC(=O)c1c(C)nc(-c2ccc(Cl)cc2)nc1N=CN(C)C	-4	-4	38*	-3	4	-3	16
COC(CN(C(=O)CCl)C(C(=O)NC1CCCCC1)c1ccc(Cl)cc1)OC (stereo not drawn)	0	1	73*	0	-9	9	98*	GSTO1 recomb ABPP=52
Cc1cccc(NC2=C(NC(=O)c3ccccc3)C(=O)c3ccccc3C2=O)c1	-11	0	56*	2	3	-1	38*
COc1ccc(CNC(=O)c2noc(C(C)C)c2[N+](=O)[O-])cc1	-3	5	23	2	-26	2	.
Cc1ccn2cc(-c3ccc(O)c(O)c3)nc2c1	-1	-3	60*	-6	12	-2	12
COC(=O)CCC(=O)OC1(C)C(=O)C2=CN(c3ccccc3)C(c3ccc(OC)cc3)=CC2=C(Br)C1=O (stereo not drawn)	-20	3	45*	2	5	4	13
O=C(OCC(=O)N1CCN(c2ccccc2)CC1)C1=COCCO1	4	3	67*	3	-24	-16	34
N=C(N)c1ccc(N)cc1	-1	5	1	0	-1	1	.
O=S(=O)(c1ccc(Cl)cc1)c1cc(O)ccc1O	-1	6	61*	-1	-3	-16	2
O=C(CCl)N1CCN(CC(=O)N2CCCC2)CC1	2	-2	82*	1	13	0	81*	GSTO1 recomb ABPP=40
Cc1ccc(NC(=O)CNC(=O)c2ccc3c(c2)OCO3)nc1	-1	3	14	4	-13	1	.
CCCCCCCN(C(=O)CCl)c1cccc(C)c1	2	-3	97*	0	-4	-7	96*	GSTO1 recomb ABPP=73
CCOc1ccc(N2CC(C(=O)NC3CCCC3)CC2=O)cc1 (stereo not drawn)	-3	0	-6	3	-4	3	.
Cc1ccoc1C(=O)NCCNC(=O)c1occc1C	4	-2	4	-1	8	10	.
COC(=O)c1sc2nc(-c3ccco3)ccc2c1N	9	3	48*	-8	8	0	16
O=C(CCl)N(CCc1ccccc1)CCc1ccccc1	9	-5	79*	-1	1	5	96*	GSTO1 recomb ABPP=82*
Cc1cc(C)n(CCNC(=O)c2cc(COc3ccc4ncccc4c3)on2)n1	1	5	3	0	9	-2	.
CCCCc1cc(=O)oc2cc(C)cc(OCC(=O)NC(Cc3ccc(Cl)cc3)C(=O)O)c12 (stereo not drawn)	-1	-2	-24	1	-15	2	.
CC1NC(=O)c2ccccc2-n2c1nc1cc(F)ccc1c2=O (stereo not drawn)	1	-2	.	2	2	.	.
